For 19 compounds, Potency results are on record in PubChem BioAssay (NCATS).

Experiment in all cases: qHTS profiling for inhibitors of Plasmodium falciparum proliferation (AID 504749); note: nearly all actives have a fitted effect of over 60% in size
Common to all, as to conditions: P. falciparum in erythrocytes, SYBR Green DNA, 72 h; series mostly up to 28.7 µM
In general terms: Quantitative high-throughput screening tests each substance at several concentrations.

The test system of one test is CP238. An outline of the steps:
(§1)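 P. falciparum-infected erythrocytes (0.3% parasitemia, 2.5% hematocrit) incubated with compound 72 h at 37 C, 5% CO2. Parasite DNA detected by SYBR Green after lysis, overnight at room temperature; normalised to 0.29 uM artemisinin and DMSO.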

For another test, the system named is CP247. An outline of the steps: as §1
The subject of a further test is CP250. Put shortly: as §1
The test system of a further test is CP252. Put shortly: as §1
In another test the test system is CP256. Put shortly: as §1
The next test relates to CP260. Put shortly:
as §1

A further test deals with CP262. Put shortly: as §1
The test system of another test is CP265. Put shortly: as §1
For another test, the system named is CP266. Put shortly: as §1
A further test deals with CP268. An outline of the steps:
as §1

The structures appear in SMILES notation. Records with an inconclusive call do not appear. Activity calls are given as the source filed them. Calls come from the whole dose curve; as a rule, active = well fitted inhibition curve with a large enough effect; inconclusive = small, poorly fitted or top-dose-only effect; inactive = flat fitted curve, though single readings scatter.
Potency is the fitted concentration of half-maximal effect.

In the case of `O=P(O)(O)C(O)(Cc1cccnc1)P(=O)(O)O`, the Potency entry with CP238, in the test with CP247, with CP250, in the test with CP252, in the test on CP256 and in the test on CP260 was “inactive” throughout. The Potency result in the test on CP262, with CP265, in the test on CP266 and with CP268 was “inactive” in each case.

For `CCc1c2c(nc3ccc(OC(=O)N4CCC(N5CCCCC5)CC4)cc13)-c1cc3c(c(=O)n1C2)COC(=O)[C@]3(O)CC`, the Potency entry with CP238, in the test on CP247, in the test on CP250, with CP252, in the test with CP256 and in the test on CP260 was “inactive” throughout. The Potency entry in the test on CP262, in the test on CP265 and in the test on CP268 was “inactive” each time.

For the compound `COc1cnc(NS(=O)(=O)c2ccc(N)cc2)nc1`, the Potency entry in the test on CP238, with CP247, with CP250, in the test with CP252, with CP256 and in the test on CP260 was “inactive” each time. Also, the Potency result with CP262, with CP265 and with CP268 was “inactive” in each case.

In the case of `COc1cc(NS(=O)(=O)c2ccc(N)cc2)nc(OC)n1`, the Potency result with CP238, in the test with CP247, in the test with CP250, in the test on CP252, in the test on CP256 and with CP260 was “inactive” in each case. Also, the Potency result with CP262, with CP265 and with CP268 was “inactive” in each case.

For the compound `CCN(C)C(=O)Oc1cccc([C@H](C)N(C)C)c1`, the Potency result in the test on CP238, with CP247, in the test on CP250, in the test with CP252, with CP256 and with CP260 was “inactive” in each case. The Potency result in the test with CP262, with CP265, in the test on CP266 and in the test with CP268 was “inactive” throughout.

Take `Nc1nc(N)nc(-c2cc(Cl)ccc2Cl)n1`: the Potency result in the test on CP238, with CP247, with CP250, with CP252, with CP256 and in the test with CP260 was “inactive” throughout. The Potency result in the test with CP262, with CP265 and in the test on CP268 was “inactive” in each case.

Regarding `Cc1nnc(NS(=O)(=O)c2ccc(N)cc2)s1`, the Potency result with CP238, in the test with CP247, in the test with CP250, with CP252, in the test with CP256 and with CP260 was “inactive” in each case. Further, the Potency entry in the test on CP262, in the test on CP265, in the test on CP266 and with CP268 was “inactive” each time.

With `S=P(N1CC1)(N1CC1)N1CC1`, the Potency result in the test on CP238, with CP247, in the test with CP250, in the test on CP252, in the test on CP256 and in the test on CP260 was “inactive” each time. Also, the Potency entry in the test on CP262, in the test with CP265, with CP266 and in the test with CP268 was “inactive” in each case.

Consider `NCCCC(O)(P(=O)(O)O)P(=O)(O)O`, for which the Potency result in the test on CP238, in the test with CP247, in the test with CP250, with CP252, in the test with CP256 and with CP260 was “inactive” in each case. Moreover, the Potency result with CP262, in the test with CP265 and in the test with CP268 was “inactive” throughout.

For `Cc1ncc([N+](=O)[O-])n1CCO`, the Potency entry in the test on CP238, in the test on CP247, in the test on CP250, in the test on CP252, in the test with CP256 and with CP260 was “inactive” throughout. Also, the Potency result with CP262, with CP265 and in the test with CP268 was “inactive” each time.

Take `CN1CCN(c2c(F)cc3c(=O)c(C(=O)O)cn4c3c2OCN4C)CC1`: the Potency entry with CP238, in the test with CP247, in the test on CP250, in the test on CP252, with CP256 and with CP260 was “inactive” each time. Besides, the Potency entry with CP265, in the test with CP266 and in the test with CP268 was “inactive” in each case.

Take `COC(=O)Nc1nc2ccc(Sc3ccccc3)cc2[nH]1`: the Potency result in the test with CP238, in the test on CP247, in the test on CP250, in the test with CP252, in the test with CP256 and in the test on CP260 was “inactive” each time. In addition, the Potency entry in the test with CP262, in the test with CP265 and with CP268 was “inactive” in each case.

With `NC(=O)c1cccnc1`, the Potency entry in the test with CP238, in the test with CP247, in the test on CP250, in the test on CP252, with CP256 and in the test on CP260 was “inactive” each time. The Potency entry with CP262, with CP265 and in the test with CP268 was “inactive” each time.

With `CC(C)(Sc1cc(C(C)(C)C)c(O)c(C(C)(C)C)c1)Sc1cc(C(C)(C)C)c(O)c(C(C)(C)C)c1`, the Potency result with CP238, with CP247, in the test on CP250, in the test with CP252, in the test on CP256 and with CP265 was “inactive” throughout. In addition, the Potency entry in the test on CP266 and in the test with CP268 was “inactive” in each case. Moreover, the Potency with CP260 was 3.55 µM (active).

In the case of `COc1ccc2cc3[n+](cc2c1OC)CCc1cc2c(cc1-3)OCO2`, the Potency with CP238 was 891 nM (active); with CP247, 3.16 µM (active); in the test with CP250, 1.41 µM (active); in the test with CP252 it was 1.12 µM (active); with CP256 it was 282 nM (active); in the test on CP260, 0.891 µM (active). Further, the values for the Potency in the test with CP262, in the test with CP265 and in the test on CP268 were 757 nM (active), 891 nM (active) and 1.35 µM (active), respectively.

For `COC(=O)Nc1nc2ccc(C(=O)c3ccccc3)cc2[nH]1`, the Potency entry in the test on CP238, in the test with CP247, in the test on CP250, in the test with CP252, in the test on CP256 and in the test with CP260 was “inactive” in each case. Further, the Potency entry with CP262, in the test with CP265 and in the test with CP268 was “inactive” throughout.

`O=c1cc(O)c(Cl)c[nH]1`: the Potency result in the test on CP238, in the test with CP247, in the test with CP250, with CP252, in the test on CP256 and with CP260 was “inactive” throughout. The Potency result with CP262, with CP265 and in the test with CP268 was “inactive” throughout.

Consider `COc1ccc(-c2ccc3cc(C(=O)O)ccc3c2)cc1C12CC3CC(CC(C3)C1)C2`, for which the Potency entry in the test on CP238, in the test with CP247, in the test with CP250, in the test with CP252, in the test with CP256 and in the test with CP260 was “inactive” throughout. Besides, the Potency entry with CP262, with CP265, in the test on CP266 and with CP268 was “inactive” throughout.

Take `CCOC(=O)c1ccc(OC(=O)CCCCCN=C(N)N)cc1`: the Potency entry in the test with CP238, in the test with CP247, in the test on CP250, in the test with CP252, with CP256 and in the test with CP262 was “inactive” throughout. The Potency result in the test on CP266 and in the test on CP268 was “inactive” each time.
